Hit rate of the full screen: of about 310,000 compounds, about 2,200 (0.71%) showed an effect of 50% or more. Effects have a minus sign here. For the sample, strong results were picked, then their nearest neighbours and some compounds at random.

In this assay the target is human ether-à-go-go-related gene (hERG) potassium channel (human, UniProt Q12809). In words: primary screen, population patch clamp on CHO cells stably expressing hERG; higher = less effect of the substance.
human ether-à-go-go-related gene (hERG) potassium channel, sequence (Q12809 whole entry, looked up): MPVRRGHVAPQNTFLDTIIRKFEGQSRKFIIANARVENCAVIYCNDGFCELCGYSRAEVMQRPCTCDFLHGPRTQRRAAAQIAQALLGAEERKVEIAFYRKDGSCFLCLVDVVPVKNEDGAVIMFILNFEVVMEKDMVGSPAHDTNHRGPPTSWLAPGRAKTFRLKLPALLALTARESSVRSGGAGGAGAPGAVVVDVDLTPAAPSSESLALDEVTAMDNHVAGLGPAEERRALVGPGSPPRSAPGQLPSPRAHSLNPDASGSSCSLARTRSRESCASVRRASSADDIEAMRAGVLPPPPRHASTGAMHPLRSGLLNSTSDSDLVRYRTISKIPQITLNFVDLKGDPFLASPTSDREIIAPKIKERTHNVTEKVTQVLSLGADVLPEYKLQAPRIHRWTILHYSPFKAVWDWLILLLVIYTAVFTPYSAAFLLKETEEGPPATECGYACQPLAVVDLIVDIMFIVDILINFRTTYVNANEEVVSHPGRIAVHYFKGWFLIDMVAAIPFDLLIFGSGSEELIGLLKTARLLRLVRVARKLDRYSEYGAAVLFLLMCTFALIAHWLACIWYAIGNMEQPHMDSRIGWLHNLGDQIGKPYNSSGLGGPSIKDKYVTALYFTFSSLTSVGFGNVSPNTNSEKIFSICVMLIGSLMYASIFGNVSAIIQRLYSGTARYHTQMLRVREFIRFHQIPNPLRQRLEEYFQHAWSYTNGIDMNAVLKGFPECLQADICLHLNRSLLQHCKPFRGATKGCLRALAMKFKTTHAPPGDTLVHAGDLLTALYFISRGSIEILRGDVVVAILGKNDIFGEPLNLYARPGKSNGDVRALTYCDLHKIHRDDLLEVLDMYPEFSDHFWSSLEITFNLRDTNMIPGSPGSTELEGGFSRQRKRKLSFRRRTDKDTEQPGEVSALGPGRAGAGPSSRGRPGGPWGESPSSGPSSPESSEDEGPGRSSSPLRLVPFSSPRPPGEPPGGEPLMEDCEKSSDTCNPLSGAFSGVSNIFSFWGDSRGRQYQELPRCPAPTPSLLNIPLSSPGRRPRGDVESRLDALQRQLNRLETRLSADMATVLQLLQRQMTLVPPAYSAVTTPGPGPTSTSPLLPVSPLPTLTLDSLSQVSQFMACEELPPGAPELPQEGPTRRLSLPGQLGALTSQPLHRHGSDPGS
In the case of `OC(CNCC1(N2CCCCC2)CCCCC1)COc1ccc(Cl)cc1Cl` (stereo not shown), the “hERG current change (%, negative = inhibition) at 1uM” value is -74.2%. The value for `COCCn1c(SCC(=O)Nc2ccc(OC)cc2)nnc1-c1ccoc1C` was 12.2%. The value for `CN(CC1CCCN(CCc2ccc(Cl)cc2)C1)C(=O)c1ccco1` (stereo not shown) was 11.1%. The value for `Clc1ccc(SCCOCCN2CCCCCC2)cc1.O=C(O)C(=O)O` was -20.6%; that for `N#C/C(=C1\CCCN1)c1ccc2ccccc2n1` was 8.93%; that for `CCCn1nc(C(=O)Nc2ccc(N3CCOCC3)cc2)c2ccccc2c1=O` was 1.6%.

Turning to `O=C(CCCOc1ccc(Cl)cc1)NC1CCCCC1`, the “hERG current change (%, negative = inhibition) at 1uM” value is 12.5%. On to `CCOC(=O)N1CCN(CC(=O)Nc2ccc(OC)cc2)CC1`, for which the “hERG current change (%, negative = inhibition) at 1uM” value is recorded as 9.1%. The value for `CNC(=O)c1[nH]cnc1C(=O)N[C@@H](CC(C)C)C(=O)OCc1ccccc1` was -51.8%; that for `Cn1c(=O)[nH]c(=O)c2c1nc(N1CCN(Cc3ccccc3)CC1)n2CCCc1ccccc1` was -22%; that for `CCOC(=O)C1CCN(C(=O)c2sccc2Cl)CC1` was 12.5%. The value for `N#Cc1nc(COc2cccc(Cl)c2)oc1NCCN1CCOCC1` was -22.3%; that for `Cc1ccc(NC(=O)CCN2CCN(C)CC2)cc1.Cl` was 14.9%. The value for `O=C(CC1OC(=O)c2ccccc21)Nc1cc(Cl)ccc1N1CCCC1` (stereo not shown) was 8.82%; that for `Cc1ccc2oc(=O)cc(CN3CCN(Cc4ccccc4)CC3)c2c1` was -18.6%; that for `COCCCn1c(=N)c(C(=O)NCc2ccc3c(c2)OCO3)cc2c(=O)n3ccccc3nc21` was -87.4%. Regarding `CCOC(=O)/C=C1\SCC(=O)N1CC(=O)Nc1ccc(OC)c(OC)c1`, the “hERG current change (%, negative = inhibition) at 1uM” value came out at 12.2%. Under `Cc1nc2sccn2c(=O)c1S(=O)(=O)Nc1ccc(N2CCN(C)CC2)cc1` stands 21.4%. Under `COc1ccc(-n2c(SCC(=O)NCc3cccs3)nc3[nH]ncc3c2=O)cc1` stands -7.44%.

On to `CCCCN(CC)CCNC(=O)c1cn(-c2ccc(Cl)cc2)c(=O)c2ccccc12`, for which the “hERG current change (%, negative = inhibition) at 1uM” value was -81.6%. Take `c1ccc(-c2nc(NCCCN3CCOCC3)c3ccccc3n2)cc1`: the “hERG current change (%, negative = inhibition) at 1uM” value was determined as 3.18%.

In the case of `C/C(=N\NC(=O)CNC(=O)C(c1ccccc1)c1ccccc1)c1ccc(C(C)(C)C)cc1`, the “hERG current change (%, negative = inhibition) at 1uM” value is 2.98%.

For the compound `COc1ccc(S(=O)(=O)Nc2ccc(-c3ccc(N4CCCC4)nn3)cc2)cc1C`, the “hERG current change (%, negative = inhibition) at 1uM” value is listed as 11.6%.

Consider `Cc1cc(C)nc(/N=C(\N)N(Cc2ccccc2)Cc2ccccc2)n1`, for which the “hERG current change (%, negative = inhibition) at 1uM” value came to -31.2%.

Take `COc1ccccc1CN1CCNC(=O)C1CC(=O)N(C)Cc1nc(C)cs1` (stereo not shown): the “hERG current change (%, negative = inhibition) at 1uM” value is given as 17.2%. Under `CN1CCN(C(=O)/C(=C\c2cccs2)NC(=O)c2ccccc2)CC1` stands -78.3%. Under `CCOC(=O)/C(C#N)=N/Nc1ccccc1C#N` stands 11.2%; under `Cc1ccc(Cn2nnc3c(=O)[nH]c(C4CCCN(C(=O)Nc5ccc(F)cc5F)C4)nc32)cc1` (stereo not shown), 13.8%. `Cc1c(CN(C)C)c2c(n1Cc1ccccc1)C(=O)c1ccc(Br)cc1-2.Cl`: the “hERG current change (%, negative = inhibition) at 1uM” value was -16.4%. Under `Cc1sc(-n2c(C)cc(C=C3C(=O)NC(=O)NC3=O)c2C)c(C#N)c1C` stands 11.2%; under `N#Cc1ccccc1OCCCN1CCC(Cc2ccccc2)CC1.O=C(O)C(=O)O`, -83%.

On to `CCC(C)n1c(=N)c(C#N)cc2c(=O)n3cc(C)ccc3nc21` (stereo not shown), for which the “hERG current change (%, negative = inhibition) at 1uM” value is on record as -22%. Under `O=C(COc1ccc(Cl)cc1)N1CCN(Cc2ccc([N+](=O)[O-])cc2)CC1.O=C(O)C(=O)O` stands -76.4%; under `COc1ccc(CCNC(=O)Nc2ccc(F)cc2F)cc1OC`, 15.8%. Under `CCn1cc(CNC(=O)c2ccc3nc(Cc4ccccc4F)oc3c2)cn1` stands 11.3%. With `Cc1cc(C)c([C@@H]2C[C@H]3CN(C4CCCC4)C(=O)[C@]34CCCN24)c(-n2cccn2)c1`, the “hERG current change (%, negative = inhibition) at 1uM” value is given as -71.7%.

Take `CC1CCN(C(=O)COC(=O)c2cn(C)c3ccccc23)CC1`: the “hERG current change (%, negative = inhibition) at 1uM” value amounted to 7.49%.

Turning to `Cc1ccc(Nc2nc(N)nc(CN3CCCCCC3)n2)c(C)c1`, the “hERG current change (%, negative = inhibition) at 1uM” value was -21.7%. Under `CCc1nn(CC(=O)NCCCN(C)C2CCCCC2)c(=O)c2cc3occc3n12` stands 2.42%; under `COc1ccc(NC(=O)CN2CCN(c3ccc(F)cc3)CC2)cc1`, 7.86%. As to `Cc1ccc(C)c(CSc2ccc3nnc(-c4ccccn4)n3n2)c1`, the “hERG current change (%, negative = inhibition) at 1uM” value is given as -54.3%.

`COC(=O)c1ccc2nc(NC(=O)CN3C(=O)CCC3=O)sc2c1`: the “hERG current change (%, negative = inhibition) at 1uM” value amounted to 14.3%.

Regarding `Cc1ccc(S(=O)(=O)N2CCN(c3ccc(C(F)(F)F)cc3[N+](=O)[O-])CC2)cc1`, the “hERG current change (%, negative = inhibition) at 1uM” value turned out to be 2.51%. The value for `C=CCc1ccc(OCC(O)CN2CCN(c3ccccc3OC)CC2)c(OC)c1.Cl` (stereo not shown) was 8.86%.

Turning to `Cc1c(C(=O)N2CCN(c3ccc(F)cc3)CC2)sc2nc(-c3ccccc3)cn12`, the “hERG current change (%, negative = inhibition) at 1uM” value stood at -2.42%. The value for `Cc1nnc(SCc2ccc(C(=O)c3ccc(Cl)cc3)o2)n1-c1ccccc1` was -14.1%.
